Compounds with a hit are over-represented: about 12% of the library has one in this group of screens.
Sm TGR block: qHTS Assay for the Inhibitors of Schistosoma Mansoni Peroxiredoxins; AID 485364, 2010; 360,000 compounds, 3% hits; Schistosoma mansoni thioredoxin glutathione reductase (TGR), Q962Y6; Potency, µM (series often up to 114 µM), inactives show at the highest dose activity change, negative = inhibition, usual class: inhibitors; purified TGR, DTNB reduction, TNB absorbance 405 nm; further: on the % scale 0 is the no-effect control and ±100 the full control effect; nearly all actives have a fitted effect of over 60% in size
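Kinetic colorimetric format: TGR-catalysed, NADPH-driven DTNB reduction monitored via TNB absorbance. Enzyme dispensed at 20 nM; compound exposure 15 min at room temperature before reaction start.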
Pf growth 48h: Primary qHTS for delayed death inhibitors of the malarial parasite plastid, 48 hour incubation; P. falciparum luciferase growth in erythrocytes, 48 h; Potency, µM (top dose mostly 28.7 µM), for inactives: at the highest dose activity change, negative = inhibition, hits mostly inhibitors; 310,000 compounds, 5.9% hits; further: on the % scale 0 is the no-effect control and ±100 the full control effect
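Compounds are pin-transferred into medium, infected erythrocytes (2% hematocrit, 0.1% parasitemia final) are added, and plates sit one parasite generation at 37 C in 5% CO2. Detection reagent is then added and luminescence measured.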
SARS PLP yeast: qHTS of Yeast-based Assay for SARS-CoV PLP. S. cerevisiae expressing SARS-CoV PLpro, growth rescue. Potency, µM (highest dose often 32.9 µM), for the others: top-dose activity, positive = growth rescue, hits mostly activators. 330,000 compounds, 0.19% hits; calls by dose curve; further: 0% is about no effect; nearly all actives have a fitted effect of over 55% in size
Pf growth 96h: Primary qHTS for delayed death inhibitors of the malarial parasite plastid, 96 hour incubation; P. falciparum luciferase reporter growth, 96 h; Potency, µM (series often up to 28.7 µM), for the others: at the top dose activity change, negative = inhibition, actives largely listed as inhibitors; 320,000 compounds, 6.9% hits; AID 504834, 2011; further: on the % scale 0 is the no-effect control and ±100 the full control effect
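Readout is luminescence from an integrated firefly luciferase in P. falciparum. Red cells, 2% hematocrit and 0.05% parasitemia final, were cultured with compound through two parasite generations (96 hours) at 37 C, 5% CO2.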
Starred values were filed as active, the others as inactive; ? = inconclusive; · = no result given. Unless noted, the call rests on the fitted dose curve; in most records, active means well fitted curve in the direction sought with a large enough effect; inconclusive means small, poorly fitted or top-dose-only effect, or another doubt; inactive means no such curve, though single readings can be large; an effect the other way counts as inactive or inconclusive. Potency means the concentration at half of the fitted maximal effect.

SMILES	Sm TGR block	Pf growth 48h	SARS PLP yeast	Pf growth 96h
CCCC(=O)NC(C)c1nc2ccccc2n1Cc1ccccc1 (centres undefined)	1%	·	·	·
O=C(CCl)N1CCN(S(=O)(=O)c2ccc3c(c2)CCC3)CC1	5µM*	2.3µM*	1%	?
COc1cc2c(cc1OC)CN(c1nc(CN3CCCCC3)nc3sc4c(c13)CCCC4)CC2	-1%	3.3µM*	9%	1.9µM*
Clc1ccc(C(c2ccccc2)N2CCN(c3ccccn3)CC2)cc1 (centres undefined)	-1%	?	-2%	6.6µM*
Cc1ccc(OCC(=O)NCCCNC(=O)c2cnccn2)cc1C	-7%	?	2%	-7%
COc1ccc(C(=O)c2oc3ccccc3c2NC(=O)COc2c(C)cc(C)cc2C)cc1	7%	·	·	·
COc1cc(Br)c(C2CC(=O)Nc3cc(OC)c(OC)c(OC)c32)cc1OC (centres undefined)	1%	·	·	·
Cc1cc(C(=O)NC2CCCc3c2cnn3-c2ccc(C(C)(C)C)cc2)nn1C (centres undefined)	-2%	-19%	-5%	18%
CCCc1ccc(C(=O)NC(=O)c2ccccc2O)cc1	11%	0.066µM*	-7%	0.37µM*
CCc1noc(C)c1C(=O)N(CC)CC(=O)NCc1ccc(Cl)cc1	-6%	12%	3%	-10%
CCN(CC)S(=O)(=O)c1ccc(N2CCCC2)c(NC(=O)Cc2ccc(OC)cc2)c1	2%	?	0%	?
COc1ccc2c(c1)CC/C(=C\c1ccc(C)o1)C2=O	22µM*	11%	-6%	59%
COc1ccccc1N1CCN(C(=O)C(Cc2ccccc2)NC(=O)C2CCCCC2)CC1 (centres undefined)	0%	10µM*	-7%	0%
O=C(CSc1nc(=O)n(CCN2CCOCC2)c2c1CCC2)Nc1ccc(Cl)c(Cl)c1	4%	·	·	·
Cc1ccc2ncnc(NCCCCCC(=O)O)c2c1	-4%	1%	-3%	5%
COc1ccccc1-n1c(CNc2ccc(F)cc2)nnc1SCC(=O)Nc1cc(C)on1	-3%	13µM*	-13%	-30%
Cc1c(C(=O)N2CCCCC2)c(S(=O)(=O)NCc2ccc(Cl)cc2)c(C)n1C	-10%	-8%	15%	-12%
Cc1cc(NC(=O)CSc2nnc(-c3c[nH]c4ccccc34)n2-c2ccc(F)cc2)no1	5%	27%	0%	24%
O=S(=O)(NCc1nc2cccnc2n1Cc1ccccc1)c1ccc2c(c1)CCCC2	2%	·	·	·
O=C(O)CCN1C(=O)C2C3C=CC(C3)C2C1=O (centres undefined)	9%	-4%	-2%	?
O=C(NC(Cc1c[nH]c2ccccc12)C(=O)O)/C(=C\c1ccccc1)NC(=O)c1ccccc1 (centres undefined)	1%	10%	1%	10µM*
CCC(=O)N1CCc2cc(Br)cc(S(=O)(=O)N3CCCC(C(=O)N(C)c4ccc(Br)cc4)C3)c21 (centres undefined)	-7%	·	·	·
C=CCOc1ccc(C(c2c(C(=O)O)[nH]c3ccccc23)c2c(C(=O)O)[nH]c3ccccc23)cc1	-5%	-9%	0%	-4%
O=C1C=CC(=O)N1c1ccc(Sc2ccc([N+](=O)[O-])cc2)cc1	3.2µM*	116%	-6%	19%
Cc1ccc2nc(-c3ccccc3)cc(C(=O)N(C)CC(=O)Nc3ccccc3Br)c2c1	-6%	13µM*	3%	?
SMILES	Sm TGR block	Pf growth 48h	SARS PLP yeast	Pf growth 96h
COc1ccc(S(=O)(=O)Nc2cccc3c2O[C@H](CN(C)C(=O)Nc2ccc4c(c2)OCO4)[C@@H](C)CN([C@H](C)CO)C3=O)cc1	·	·	1%	·
CCC(=O)NC(=S)Nc1ccc(NC(=O)c2ccc(Br)o2)cc1	-31%	?	4%	0%
CCC(c1nnnn1C(C)(C)C)N(Cc1ccco1)Cc1cc2cccc(C)c2[nH]c1=O (centres undefined)	-35%	·	15%	?
Cc1cc(C)nc(SCc2ccc(C(=O)N/N=C/c3ccco3)cc2)n1	32µM*	-33%	-1%	?
Cc1ccc(OCc2nnc(SCC(=O)N3C(C)CCCC3C)o2)cc1 (centres undefined)	-16%	5%	0%	-3%
CC(C)(C)C1CCC(=NOC(=O)c2ccc(F)cc2)CC1 (centres undefined)	1%	?	-19%	10µM*
